For 15 compounds, Potency and outcome results are on record in PubChem BioAssay (NCATS).

Results filed as inconclusive are left out. Active and inactive are the calls of the source. Unless noted, the call rests on the fitted dose curve; in most records, active means well fitted curve in the direction sought with a large enough effect; inconclusive means small, poorly fitted or top-dose-only effect, or another doubt; inactive means no such curve, though single readings can be large; an effect the other way counts as inactive or inconclusive.

The target in experiment [1] is Voltage-gated inwardly rectifying potassium channel KCNH2 (Homo sapiens) (UniProt Q12809). Put plainly: qHTS Assay for Small Molecule Inhibitors of the Human hERG Channel Activity (AID 588834).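 Further: lower thallium flux fluorescence means stronger hERG block; nearly all actives have a fitted effect of over 50% in size.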 Further: potency means the concentration at half of the fitted maximal effect. The essentials:
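Concentration-response qHTS measuring drop in thallium-sensitive dye signal. U2OS cells carrying BacMam hERG; compound exposure ~10 min, then stimulation buffer and 2 min read at 1 sec intervals.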
(In qHTS, concentration-response curves come from the screen itself.)

Experiment [2] can be described thus: S16 Schwann cell viability assay (CellTiter-Glo assay) (AID 624031).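 Further: native untransfected S16 rat Schwann cells; cellular ATP luminescence as a viability measure; series mostly up to about 58 µM; nearly all actives have a fitted effect of over 70% in size.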 The essentials: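 Cells were seeded at 500-750 per well in phenol red-free DMEM with 10% FBS and left overnight. Compounds or DMSO were pinned in, incubation ran 24 h at 37 °C/5% CO2, then CellTiter-Glo reagent was added and luminescence measured.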
Experiment [3] is described as follows: S16 Schwann cell PMP22 intronic element firefly luciferase assay (AID 624032). Further: series mostly up to about 58 µM; nearly all actives have a fitted effect of over 30% in size. The essentials:
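Luciferase reporter of PMP22 intronic-element expression in stably transfected S16 rat Schwann cells, read by ONE-Glo luminescence after 24 h compound exposure at 37 C. Activity scaled between DMSO (0%) and positive-control PTC124; concentration-effect curves quality-classified.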

Experiment [4] can be described thus: S16 Schwann cell PMP22 intronic element beta-lactamase assay (AID 624044; calls by dose curve; further: nearly all actives have a fitted effect of over 15% in size). The essentials: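 Rat S16 Schwann cells with beta-Lac driven by a PMP22 intronic element, compound-treated 24 h at 37 °C. LiveBLAzer FRET B/G read: 460 nm normalized to potassium clavulanate vs DMSO; 535 nm FRET as viability; concentration-effect curves classified.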
For experiment [5], the target named is Luciferin 4-monooxygenase (Photinus pyralis) (UniProt P08659). Put plainly: Biochemical firefly luciferase enzyme assay for NPC (AID 624030).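 Further: purified P. pyralis luciferase at 10 nM with luciferin and ATP substrate; series mostly up to about 59 µM; nearly all actives have a fitted effect of over 70% in size.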 The essentials:
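Direct inhibition of firefly luciferase enzyme (10 nM final, 50 mM Tris Acetate) assessed by luminescence within 5 minutes. Percent activity scaled between DMSO and PTC124 positive control, with concentration-effect curves classified by fit quality and response.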

In experiment [6] the target is Glucagon-like peptide 1 receptor (Homo sapiens) (UniProt P43220). Description: qHTS of GLP-1 Receptor Agonists: LOPAC Validation (AID 624148).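 Further: luminescence from a luciferase reporter switched on by cAMP; higher luminescence signal means agonism.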 The method in brief: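 Agonism scored as increased luciferase luminescence driven by cAMP in HEK293 clones carrying GLP-1R. Cells settled 12 hours, received compound for 4-6 hr at 37 deg C, 5% CO2, and were read after 12 min detection reagent at RT.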
Sequence of Glucagon-like peptide 1 receptor (Homo sapiens) (P43220 whole entry, looked up): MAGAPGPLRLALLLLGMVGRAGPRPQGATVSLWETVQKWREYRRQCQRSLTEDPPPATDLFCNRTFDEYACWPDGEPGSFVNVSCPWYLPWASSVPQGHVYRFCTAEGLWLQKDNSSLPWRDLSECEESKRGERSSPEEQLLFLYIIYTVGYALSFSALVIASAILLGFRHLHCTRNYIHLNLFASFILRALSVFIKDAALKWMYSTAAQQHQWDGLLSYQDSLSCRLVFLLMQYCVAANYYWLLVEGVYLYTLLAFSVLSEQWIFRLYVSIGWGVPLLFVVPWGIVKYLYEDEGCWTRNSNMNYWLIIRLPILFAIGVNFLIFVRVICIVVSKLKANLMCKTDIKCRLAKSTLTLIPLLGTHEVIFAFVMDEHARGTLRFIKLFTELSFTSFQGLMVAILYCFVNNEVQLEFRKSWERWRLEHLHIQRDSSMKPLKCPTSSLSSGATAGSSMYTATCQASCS

The nature of experiment [7]: qHTS of Nrf2 Activators: LOPAC Validation (AID 624149). The essentials: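 Luminescence read-out of ARE-luciferase activation: AREc32_Fluc cells treated with compounds for 24 hr at 37 deg C, then lysed with Steady-Glo for 30 min at room temperature before reading.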
Experiment [8] in a line: HTS Assay for Allosteric Antagonists of the Human D2 Dopamine Receptor: Hit Validation in HTRF (AID 624455).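 Further: stable D1 dopamine receptor cell line scored for blocking the D1 response.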 The essentials: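 First, antagonism was screened by calcium flux in a force-coupled, inducible Hek293 Trex D2 line challenged with EC80 dopamine. Hits then went into an HTRF assay in cells stably expressing D1, testing inhibition of the D1 response.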
On the technique in general: Time-resolved FRET reads energy transfer from a long-lived donor to a nearby acceptor.

Sequence of Luciferin 4-monooxygenase (Photinus pyralis) (P08659 whole entry, looked up): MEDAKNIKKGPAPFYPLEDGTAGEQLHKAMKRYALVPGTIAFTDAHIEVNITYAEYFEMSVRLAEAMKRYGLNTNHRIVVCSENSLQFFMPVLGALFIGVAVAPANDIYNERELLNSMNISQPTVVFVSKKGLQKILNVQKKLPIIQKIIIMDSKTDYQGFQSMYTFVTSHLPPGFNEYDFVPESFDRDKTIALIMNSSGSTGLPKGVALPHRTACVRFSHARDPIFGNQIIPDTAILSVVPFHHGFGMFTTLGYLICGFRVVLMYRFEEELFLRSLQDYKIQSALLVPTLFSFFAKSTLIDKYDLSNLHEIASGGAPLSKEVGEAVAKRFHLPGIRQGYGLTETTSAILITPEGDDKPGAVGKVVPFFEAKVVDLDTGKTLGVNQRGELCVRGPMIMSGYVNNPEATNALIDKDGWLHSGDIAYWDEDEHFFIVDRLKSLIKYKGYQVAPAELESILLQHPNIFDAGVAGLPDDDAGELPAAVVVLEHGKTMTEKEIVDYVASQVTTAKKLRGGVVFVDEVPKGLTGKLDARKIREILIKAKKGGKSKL
Sequence of Voltage-gated inwardly rectifying potassium channel KCNH2 (Homo sapiens) (Q12809 whole entry, looked up): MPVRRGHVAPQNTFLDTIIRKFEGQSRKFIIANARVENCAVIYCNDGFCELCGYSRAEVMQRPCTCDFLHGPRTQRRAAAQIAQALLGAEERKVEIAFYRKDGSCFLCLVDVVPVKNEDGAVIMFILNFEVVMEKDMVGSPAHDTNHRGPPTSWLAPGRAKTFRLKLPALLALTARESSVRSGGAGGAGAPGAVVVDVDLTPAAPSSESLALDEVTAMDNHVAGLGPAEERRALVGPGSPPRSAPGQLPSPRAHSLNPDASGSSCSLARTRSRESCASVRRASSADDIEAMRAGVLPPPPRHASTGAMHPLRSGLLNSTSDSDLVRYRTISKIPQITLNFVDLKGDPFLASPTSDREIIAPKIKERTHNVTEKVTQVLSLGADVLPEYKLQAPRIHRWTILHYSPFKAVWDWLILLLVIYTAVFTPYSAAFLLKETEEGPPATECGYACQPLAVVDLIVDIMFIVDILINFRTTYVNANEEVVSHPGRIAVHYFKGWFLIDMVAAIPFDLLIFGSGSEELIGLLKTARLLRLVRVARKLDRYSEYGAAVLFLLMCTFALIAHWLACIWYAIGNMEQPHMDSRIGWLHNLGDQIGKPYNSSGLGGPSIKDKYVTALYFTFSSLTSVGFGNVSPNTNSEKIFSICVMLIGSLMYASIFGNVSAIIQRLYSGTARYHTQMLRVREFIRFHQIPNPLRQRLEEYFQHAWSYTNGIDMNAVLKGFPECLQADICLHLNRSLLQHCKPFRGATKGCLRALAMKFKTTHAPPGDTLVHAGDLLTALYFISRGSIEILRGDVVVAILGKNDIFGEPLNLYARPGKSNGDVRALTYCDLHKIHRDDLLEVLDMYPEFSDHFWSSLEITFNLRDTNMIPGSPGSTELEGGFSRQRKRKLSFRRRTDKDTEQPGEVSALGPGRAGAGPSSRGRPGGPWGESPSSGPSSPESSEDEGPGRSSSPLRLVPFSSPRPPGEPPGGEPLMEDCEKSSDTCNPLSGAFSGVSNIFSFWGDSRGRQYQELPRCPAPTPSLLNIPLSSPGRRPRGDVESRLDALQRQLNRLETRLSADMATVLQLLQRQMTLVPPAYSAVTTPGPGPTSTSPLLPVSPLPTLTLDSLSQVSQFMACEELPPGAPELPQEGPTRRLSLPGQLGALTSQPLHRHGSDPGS

Consider `CCC1(CC)C(=O)NC(=O)N(C)C1=O`, for which the Potency result in experiment [1], in experiment [2], in experiment [3] and in experiment [4] was “inactive” in each case.

Consider `OC(c1ccccc1)(c1ccccc1)C1CN2CCC1CC2` (configuration not stated), for which, in experiment [1], the Potency was 3.55 µM (active). The Potency entry in experiment [2] and in experiment [4] was “inactive” in each case.

Turning to `CC(=O)O[C@H]1CC[C@H]2[C@@H]3CCC4=CC(=O)CCC4=C3C=C[C@]12C`, the Potency entry in experiment [1], in experiment [5], in experiment [2] and in experiment [4] was “inactive” each time.

In the case of `CCN(CC)C(=O)/C(Cl)=C(\C)OP(=O)(OC)OC`, the Potency result in experiment [1] and in experiment [2] was “inactive” throughout.

Consider `C#CC(C)(O)CC` (configuration not stated), for which the Potency result in experiment [1], in experiment [2] and in experiment [3] was “inactive” each time.

For the compound `O=C1CC[C@@]2(O)C3Cc4ccc(O)c5c4C2(CCN3CC2CC2)[C@H]1O5` (some centres not stated), the Potency in experiment [1] is 11.2 µM (active). Further, the Potency entry in experiment [5], in experiment [2], in experiment [4], in experiment [7] and in experiment [8] was “inactive” each time. Also, the call in experiment [6] was inactive.

As to `CC(Cc1ccccc1)NC=O` (configuration not stated), the Potency result in experiment [1], in experiment [2] and in experiment [3] was “inactive” throughout.

As to `N#CC1(N2CCCCC2)CCCCC1`, the Potency entry in experiment [1], in experiment [2] and in experiment [4] was “inactive” throughout.

Consider `CCC1(C)CC(=O)NC(=O)C1`, for which the Potency entry in experiment [1], in experiment [2], in experiment [3] and in experiment [4] was “inactive” in each case.

With `C[N+]1(C)CCCCC1COC(=O)C(O)(c1ccccc1)c1ccccc1` (configuration not stated), the Potency entry in experiment [1], in experiment [5], in experiment [2] and in experiment [4] was “inactive” each time.

As for `O=c1[nH]cc(N(CCCl)CCCl)c(=O)[nH]1`, the Potency entry in experiment [1], in experiment [2] and in experiment [4] was “inactive” in each case.

As to `Clc1ccc(C2(Cn3cncn3)OCCO2)c(Cl)c1`, the Potency result in experiment [1], in experiment [5], in experiment [2] and in experiment [4] was “inactive” each time.

As for `O=C1CN(O)C(c2ccccc2)=c2cc(Cl)ccc2=N1`, the Potency entry in experiment [1], in experiment [2] and in experiment [4] was “inactive” throughout.

On to `CCC1(c2ccccc2)C(=O)NC(=O)N(C(=O)c2ccccc2)C1=O` (configuration not stated), for which the Potency result in experiment [1], in experiment [2] and in experiment [4] was “inactive” in each case.

`NCC(O)c1cccc(O)c1` (configuration not stated): the Potency result in experiment [1] and in experiment [2] was “inactive” in each case.
